The target of assay [1] is Calcium and integrin-binding protein 1 (Homo sapiens) (UniProt Q99828). Description: Primary qHTS for Identification of Calcium Integrin Binding Protein 1 (CIB1) Competitor (AID 1508620).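 Also: GST tagged CIB1 binding a fluorescein labelled alphaIIb integrin peptide tracer; top concentration of the series differs between compounds.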 The procedure, abridged: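 CIB1-GST (1 uM final) and compound incubated 15 min at room temperature before adding FITC-alphaIIb peptide tracer (100 nM final). Competition for binding read by fluorescence polarization (ex 480, em 540) after another 15 min at room temperature.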
Sequence of Calcium and integrin-binding protein 1 (Homo sapiens) (Q99828 whole entry, looked up): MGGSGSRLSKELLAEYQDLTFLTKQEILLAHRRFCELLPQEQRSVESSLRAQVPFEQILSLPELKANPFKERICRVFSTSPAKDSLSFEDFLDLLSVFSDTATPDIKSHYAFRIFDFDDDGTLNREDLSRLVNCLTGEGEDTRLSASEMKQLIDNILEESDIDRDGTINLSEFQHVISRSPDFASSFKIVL

Assay [2] has as its target Glutathione peroxidase 1 (Homo sapiens) (UniProt P07203). The experiment in a line: Primary qHTS Assay for Inhibitors of Recombinant Selenoprotein Glutathione Peroxidase 1 (GPX1) (AID 1845191). Also: nearly all actives have a fitted effect of over 65% in size. The procedure, abridged:
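NADPH consumption tracked by fluorescence at 340/450 nm between t=0 and t=15 min, room temperature. Final mix: 10 nM GPX1, 100 nM glutathione reductase, 1 mM GSH, 0.5 mM NADPH, 0.5 mM cumene hydroperoxide, 0.01% BSA; 30 min compound–enzyme preincubation.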

For assay [3], the target named is Phospholipid hydroperoxide glutathione peroxidase GPX4 (Homo sapiens) (UniProt P36969). The experiment in a line: Primary qHTS Assay for Inhibitors of Recombinant Selenoprotein Glutathione Peroxidase 4 (GPX4) (AID 1845192). Also: nearly all actives have a fitted effect of over 65% in size. The following applies: outcome: dose series up to 50 µM unless noted. The procedure, abridged:
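NADPH consumption followed by fluorescence at 340/450 nm, t=0 and after 15 min at room temperature. Reaction started with cumene hydroperoxide (0.5 mM final) after 30 min compound–GPX4 preincubation; final 200 nM GPX4, 100 nM GR, 1 mM GSH, 0.5 mM NADPH.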

Assay [4] has as its system Zika virus NS2B-NS3 protease (linked construct). Description: Primary screen NINDS Rhodamine qHTS for Zika virus inhibitors (AID 1347160). Also: nearly all actives have a fitted effect of over 55% in size. The procedure, abridged: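 Each compound, titrated, sat 15 min with 25 nM linked protease before 1.5 microM Rhodamine110 substrate went in. Fluorescence gain over the next 15 min, in pH 8.0 Tris with Tween 20, gave Hill-fitted curves.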

A short description of assay [5]: Primary qHTS for inhibitors of nuclear receptor binding SET domain protein 2 (NSD2) in an isogenic RCH-ACV NSD2 p.E1099K mutant (9B) (AID 1645876). Also: nearly all actives have a fitted effect of over 70% in size. Also: potency is read from the fitted curve at half-maximal effect.
Assay [6] can be described thus: Primary qHTS for inhibitors of nuclear receptor binding SET domain protein 2 (NSD2) in an RCH-ACV wild type WT cells (2C) (AID 1645877). Also: potency is read from the fitted curve at half-maximal effect; nearly all actives have a fitted effect of over 70% in size.
Assay [7] addresses Luciferin 4-monooxygenase (Photinus pyralis) (UniProt P08659). Description: Primary firefly luciferase (FLuc) qHTS assay for identification of artifact compounds. (AID 1845220). Also: nearly all actives have a fitted effect of over 60% in size. Also: potency is read from the fitted curve at half-maximal effect. The procedure, abridged:
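FLuc 10 nM; luciferin 10 uM; ATP 10 uM; Tris-acetate pH 7.6, Mg-acetate 10 mM; 15 min RT preincubation; 5 min reaction; luminescence.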

Assay [8] in a line: Primary fluorescence-based thiol-reactive (MSTI) qHTS assay for identification of artifact compounds. (AID 1845221). Also: nearly all actives have a fitted effect of over 65% in size. Also: potency is read from the fitted curve at half-maximal effect. The procedure, abridged:
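First, 4 uM MSTI in 2% DMSO/PBS pH 7.4 was dispensed; next, compounds were added; then plates sat 1 h at room temperature without light. Finally, emission at 598 nm was recorded.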

In assay [9] the test system is Nanoluciferase (engineered Oplophorus gracilirostris luciferase). The experiment in a line: Primary Nanoluciferase (NLuc) qHTS assay for identification of artifact compounds. (AID 1845222).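 Also: NLuc secreted into diluted conditioned medium of S16 cells.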 The procedure, abridged:
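NLuc from S16 cell medium (1:55) plus test compounds, 15 min, room temperature. Luminescence after Nano-Glo (1:100) addition, 5 min.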

A short description of assay [10]: Primary redox qHTS assay for identification of artifact compounds. (AID 1845223). The procedure, abridged: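 Redox-cycling detection via DTT (250 uM final) oxidation coupled to Amplex Red (25 uM)/HRP (250 mU/mL) in HBSS. 15 min preincubation plus 30 min after DTT, room temperature. Ex/Em 525/598 nm; 4-parameter Hill fit against DMSO and 10 uM DA3003.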
Assay [11] concerns C33A. The experiment in a line: Primary qHTS to identify gynecologic anti-cancer compounds using libraries of approved drugs and bioactive compounds (AID 1345084). Also: nearly all actives have a fitted effect of over 55% in size. To be noted: Gynecologic cancer cell panel viability, ATPlite luminescence, 48 h; series mostly up to 57.5 µM. The procedure, abridged:
(§1)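 48 h compound exposure at 37 C, 5% CO2; five-point qHTS. ATPlite luminescence readout of cell ATP.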

Assay [12] has as its system CASKI. The assay is described as above. The following applies: Gynecologic cancer cell panel viability, ATPlite luminescence, 48 h; series mostly up to 57.5 µM. The procedure, abridged:
as §1

Assay [13] relates to Es-2. The assay is described as above. The following applies: Gynecologic cancer cell panel viability, ATPlite luminescence, 48 h; series mostly up to 57.5 µM. The procedure, abridged:
as §1

Assay [14] relates to HeLa. The assay is described as above. To be noted: Gynecologic cancer cell panel viability, ATPlite luminescence, 48 h; series mostly up to 57.5 µM. The procedure, abridged: as §1
Assay [15] relates to Hek293T. The assay is described as above. To be noted: Gynecologic cancer cell panel viability, ATPlite luminescence, 48 h, control line for the selectivity index; series mostly up to 57.5 µM. The procedure, abridged:
as §1

For assay [16], the system named is JEG-3. The description is as above. To be noted: Gynecologic cancer cell panel viability, ATPlite luminescence, 48 h; series mostly up to 57.5 µM. The procedure, abridged: as §1
For assay [17], the system named is OV90. The assay is described as above. To be noted: Gynecologic cancer cell panel viability, ATPlite luminescence, 48 h; series mostly up to 57.5 µM. The procedure, abridged: as §1
The test system of assay [18] is PA-1. Described as above. To be noted: Gynecologic cancer cell panel viability, ATPlite luminescence, 48 h; series mostly up to 57.5 µM. The procedure, abridged: as §1
The subject of assay [19] is Tov-21-G. Described as above. To be noted: Gynecologic cancer cell panel viability, ATPlite luminescence, 48 h; series mostly up to 57.5 µM. The procedure, abridged: as §1
The subject of assay [20] is Tov112D. The assay is described as above. To be noted: Gynecologic cancer cell panel viability, ATPlite luminescence, 48 h; series mostly up to 57.5 µM. The procedure, abridged:
as §1

Values without a mark were called inactive. Records with an inconclusive call do not appear. Calls of active or inactive are those of the source. Calls follow the shape of the dose curve; as a rule, active = well fitted curve in the direction sought with a large enough effect; inconclusive = small, poorly fitted or top-dose-only effect, or another doubt; inactive = no such curve, though single readings can be large; an effect the other way counts as inactive or inconclusive.

Sequence of Glutathione peroxidase 1 (Homo sapiens) (P07203 whole entry, looked up): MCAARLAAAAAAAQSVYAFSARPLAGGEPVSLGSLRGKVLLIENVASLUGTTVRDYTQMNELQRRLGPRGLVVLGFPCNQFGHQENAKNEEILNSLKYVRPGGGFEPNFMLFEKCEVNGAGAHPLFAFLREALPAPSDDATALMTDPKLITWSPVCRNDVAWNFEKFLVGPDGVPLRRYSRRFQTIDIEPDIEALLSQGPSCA
Sequence of Phospholipid hydroperoxide glutathione peroxidase GPX4 (Homo sapiens) (P36969 whole entry, looked up): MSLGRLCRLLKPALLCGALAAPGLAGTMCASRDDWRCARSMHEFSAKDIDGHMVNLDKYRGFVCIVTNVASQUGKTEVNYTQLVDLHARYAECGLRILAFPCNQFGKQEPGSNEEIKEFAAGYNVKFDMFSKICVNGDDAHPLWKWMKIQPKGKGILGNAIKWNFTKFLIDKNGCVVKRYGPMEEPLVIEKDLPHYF

For `Cc1nc2ccc(C(=O)N3CCC4(CC3)CC(=O)c3c(cnn3C(C)C)C4)cc2[nH]1`, in assay [1], the outcome was inactive. Further, the Potency result in [2] and in assay [3] was “inactive” each time.

As for `Cc1ccc(C(=O)N2CCN(c3ccc([N+](=O)[O-])cc3)CC2)cc1Cl`, the Potency result in assay [4], in [2], in assay [3], in [7], in assay [8] and in assay [9] was “inactive” throughout. Besides, the Potency result in assay [10], in [11], in [12], in assay [13], in assay [14] and in assay [15] was “inactive” each time. Also, the Potency result in assay [16], in assay [17], in assay [18], in [19] and in assay [20] was “inactive” in each case. Further, in assay [1], the result was inactive. For the same compound, the figures for the Potency in assay [5] and in assay [6] were 12.9 µM (active) and 11.5 µM (active), respectively.

With `COc1cc2ncnc(Nc3ccc(Oc4ccccc4)cc3)c2cc1OC`, the Potency entry in assay [4], in assay [7], in assay [8], in [9], in assay [11] and in [16] was “inactive” in each case. For the same compound, the Potency result in assay [17] was “inactive”. In assay [5], the Potency is 4.59 µM (active).

Turning to `CCOC(=O)c1cccc(CNc2ccc(N(C)C(=O)Nc3ccccc3)cc2)c1`, the Potency entry in assay [4], in [2], in assay [3], in [7], in assay [9] and in [14] was “inactive” in each case. The Potency entry in [16], in assay [19] and in assay [20] was “inactive” each time. The outcome in assay [1] was inactive. The Potency in assay [5] and in [6] was 14.5 µM (active) in each case.

Consider `CC1CCCC(SCC(O)C(=O)O)CC(=O)c2c(O)cc(O)cc2CC(=O)O1` (configuration not stated), for which the Potency result in assay [4], in assay [2], in [3], in assay [7], in [9] and in [10] was “inactive” in each case. The Potency result in assay [14], in [16], in assay [17] and in [19] was “inactive” each time. Moreover, the outcome in [1] was inactive. The values for the Potency in assay [5] and in assay [6] were 6.32 µM (active) and 3.55 µM (active), respectively.

As for `COc1ccccc1NC(=O)Nc1ccc2ccccc2c1`, the Potency result in assay [4], in assay [2], in [3], in assay [8], in assay [10] and in assay [11] was “inactive” throughout. Besides, the Potency entry in assay [13], in [14], in [15], in assay [16], in [18] and in assay [20] was “inactive” throughout. In addition, the result in assay [1] was inactive. The Potency is 25.8 µM (active) in assay [5], 2.9 µM (active) in assay [6] and 8.49 µM (active) in assay [7].

In the case of `CC(C)(C)c1ccc(CNC(=S)NCc2ccc(NS(C)(=O)=O)c(F)c2)cc1`, the Potency entry in assay [4], in assay [3], in assay [7], in assay [8], in [9] and in [11] was “inactive” throughout. Also, the Potency entry in [12], in [13], in [14], in assay [15], in [17] and in [18] was “inactive” in each case. Further, the Potency result in assay [19] and in assay [20] was “inactive” each time. In addition, in assay [1], the outcome was inactive. In addition, the Potency is 20.5 µM (active) in assay [5] and 12.9 µM (active) in assay [6].

`O=[N+]([O-])c1ccc(-[n+]2nc(-c3ccccc3)nn2-c2ccc(I)cc2)cc1`: the Potency result in [4], in assay [5], in assay [2], in assay [3], in assay [7] and in assay [10] was “inactive” each time. The Potency result in assay [11], in assay [12], in assay [13], in assay [14], in assay [15] and in assay [16] was “inactive” each time. The Potency result in assay [18] and in assay [20] was “inactive” each time. Moreover, in assay [1], the outcome was inactive. The Potency in [8] is 10.6 µM (active).

Turning to `CC1(C)CC23[C@@H]4CC(=O)[C@@H]2COC(=O)[C@@H]3CC[C@H]41`, the Potency result in assay [4], in [2], in [3], in assay [7], in assay [8] and in assay [9] was “inactive” each time. Besides, the Potency result in assay [10], in assay [11], in assay [12], in assay [13], in assay [14] and in assay [16] was “inactive” in each case. Further, the Potency result in [17], in assay [18] and in assay [20] was “inactive” in each case. The outcome in assay [1] was inactive. Besides, the Potency in [5] is 12.9 µM (active); in assay [6], 7.28 µM (active).

For `C=C1[C@@H](C)[C@H]2[C@H](Cc3c[nH]c4ccccc34)NC(=O)[C@]23C(=O)/C=C/C(=O)[C@H](O)/C(C)=C\[C@@H](C)C/C=C/[C@H]3[C@@H]1O`, the Potency result in [4], in [2], in assay [3], in [7], in assay [8] and in [9] was “inactive” in each case. Besides, the Potency result in assay [10], in [11], in assay [12], in assay [13], in assay [15] and in [16] was “inactive” each time. Moreover, the Potency result in assay [17], in assay [18] and in [20] was “inactive” in each case. For the same compound, the outcome in [1] was inactive. The Potency was 3.99 µM (active) in assay [5] and 0.796 µM (active) in [6].

Take `CN1CCN(C(=O)c2ccc(Nc3nccc(-c4cccs4)n3)cc2Cl)CC1`: the Potency result in assay [4], in [2], in assay [3], in [7], in assay [8] and in assay [9] was “inactive” in each case. Moreover, the Potency result in [10], in assay [11], in assay [12], in [13], in assay [14] and in assay [15] was “inactive” each time. Further, the Potency entry in assay [17] and in assay [18] was “inactive” in each case. Also, the outcome in assay [1] was inactive. The Potency in assay [5] was 7.28 µM (active); in assay [6], 6.49 µM (active).

In the case of `O=c1c(-n2ccnn2)c[nH]n1-c1cc(N2CCOCC2)ncn1`, in assay [1], the outcome was inactive. Besides, the Potency in [5] and in [6] was 20.9 µM (active) throughout. Also, the Potency entry in assay [2] and in assay [3] was “inactive” in each case.

Turning to `Oc1ccc(Nc2nc(-c3ccc(Cl)cc3)cs2)cc1`, the Potency result in assay [4], in assay [2], in assay [3], in [9], in assay [10] and in assay [12] was “inactive” throughout. In addition, the Potency result in assay [13], in [15], in [16], in assay [17] and in assay [19] was “inactive” throughout. For the same compound, the outcome in [1] was inactive. In addition, the Potency in [5] was 6.61 µM (active); in assay [6], 6.61 µM (active); in assay [7], 4.78 µM (active); in assay [8], 1.5 µM (active).

Turning to `C=C(C)[C@@H]1CC[C@]2(C(=O)O)CC[C@]3(C)C(CCC4[C@@]5(C)C[C@@H](O)[C@H](O)C(C)(C)C5CC[C@]43C)C12` (some centres not stated), the Potency entry in assay [4], in assay [2], in assay [3], in assay [7], in assay [8] and in assay [9] was “inactive” throughout. For the same compound, the Potency entry in assay [10], in [11], in [12], in [13], in assay [14] and in [15] was “inactive” in each case. Besides, the Potency result in assay [16], in [17], in [18], in assay [19] and in assay [20] was “inactive” throughout. Further, the result in [1] was inactive.

The values are drawn from PubChem BioAssay (NCATS).
